In PubChem BioAssay (NCI):
Compounds without any hit were thinned out: in the full panel of roughly 79,000, 15% have a hit. Rule as the data show it: active = growth inhibition above about 70%; inactive = the rest.

Assays:
[1] = NCI Yeast Anticancer Drug Screen. Data for the rad50 strain (AID 155);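 also: 0% = growth of vehicle-only cultures of the same strain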; settings: S. cerevisiae rad50 strain growth inhibition; at 50.0 µM; active compounds read high
How it was run: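 Cells are treated with compound, grown, and their growth is then scored against vehicle-only cultures of the same repair-deficient yeast strain.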

[2] = NCI Yeast Anticancer Drug Screen. Data for the mec2-1 strain (AID 157); settings: S. cerevisiae mec2-1 strain, at 50.0 µM, active compounds read high
How it was run: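 Mutant yeast (mec2-1) grown with compound; growth inhibition relative to vehicle control reported.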

[3] = NCI Yeast Anticancer Drug Screen. Data for the sgs1 mgt1 strain (AID 161);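 also: 0% = growth of cultures given vehicle only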; settings: S. cerevisiae sgs1 mgt1 strain, at 50.0 µM, active compounds read high
How it was run: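 Yeast cells carrying a defined DNA-repair defect were exposed to test compounds. Growth inhibition was measured relative to vehicle-treated controls.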

[4] = NCI Yeast Anticancer Drug Screen. Data for the cln2 rad14 strain (AID 165);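 also: 0% = growth equal to vehicle treated cultures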; settings: S. cerevisiae cln2 rad14 strain, at 50.0 µM, active compounds read high
How it was run: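 Readout is yeast growth inhibition versus vehicle-treated controls, using a strain with cln2 and rad14 alterations exposed to compound.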

[5] = NCI Yeast Anticancer Drug Screen. Data for the bub3 strain (AID 167); settings: S. cerevisiae bub3 mutant strain, at 50.0 µM, active compounds read high
How it was run: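 Part of a panel of yeast mutants defective in DNA damage repair or cell cycle regulation. Each strain is grown with compound, and inhibition is calculated relative to solvent-treated cultures.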

[6] = NCI Yeast Anticancer Drug Screen. Data for the mlh1 rad18 strain (AID 175); settings: S. cerevisiae mlh1 rad18 strain growth inhibition; at 50.0 µM; active compounds read high
How it was run: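 Genetically defined yeast (DNA repair-deficient) exposed to compounds; growth inhibition determined relative to vehicle.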

Measured: growth inhibition

CSCCNC(=O)CS(=O)(=O)c1ccc(C)cc1
inactive: [1] 3.35% | [2] -11.4% | [3] 5.25% | [4] 20.2% | [5] 7.95% | [6] 17.4%

COC(=O)C1CCC[P+]1(C)C (stereo not given)
inactive: [1] 47.1% | [2] 41.7% | [3] 45.8% | [4] 13.8% | [5] 56.5% | [6] 38.5%

CCCC(C)C(=O)OCCOCC (stereo not given)
inactive: [1] 4.55% | [2] 2.8% | [3] -1.5% | [4] -32.4% | [5] 9.3% | [6] 49.9%

ClCC[n+]1ccc2ccccc2c1
inactive: [1] 3.95% | [2] 11.6% | [3] -13.4% | [4] -13.8% | [5] -9.05% | [6] -10.7%

Cc1ccc(C2(c3ccc(Cl)cc3)c3ccccc3C3=NCCN32)cc1 (stereo not given)
inactive: [1] 19.9% | [2] 9.15% | [3] 25.6% | [4] 23% | [5] 28.1% | [6] 30.7%

Clc1nc(N2CCCCC2)c2[nH]cnc2n1
inactive: [1] -35.2% | [2] -6.2% | [3] 6.75% | [4] -9.8% | [5] -1.6% | [6] -0.9%

O=c1[nH]c2nc[nH]c(=O)c2[nH]1
inactive: [1] 0.25% | [2] -7.6% | [3] 5.1% | [4] -11.8% | [5] -6.05% | [6] 6.05%

COc1cc2c(C)nc3c4cc5c(cc4ccc3c2cc1OC)OCO5
inactive: [1] -12.4% | [2] 8.2% | [3] 18.2% | [4] -41.9% | [5] 40.2% | [6] 1%

BrC12CC3CC(CC(C3)C1)C2
inactive: [1] 21.8% | [2] 13.1% | [3] 9.4% | [4] 11.1% | [5] 9.25% | [6] 12.8%

CC(O)c1ccccc1Br (stereo not given)
inactive: [1] -9.65% | [2] -15.1% | [3] -16.2% | [4] -13.4% | [5] -36.5% | [6] -21%

O=C1Sc2ccccc2C(=O)N2CCCC12 (stereo not given)
inactive: [1] -20.8% | [2] -8.25% | [3] -11.5% | [4] 3.2% | [5] 8.2% | [6] -10.2%

CC(=O)Nc1ccc(S(=O)(=O)N2c3ccccc3Sc3ccccc32)cc1
inactive: [1] 8.95% | [2] -5.9% | [3] 4.95% | [4] 3.05% | [5] -1.5% | [6] 4.2%

C=CCc1cc(C)ccc1OC(=O)c1cc([N+](=O)[O-])cc([N+](=O)[O-])c1
inactive: [1] 2.85% | [2] -3.4% | [3] 4.55% | [4] -40% | [5] -6.6% | [6] 0.6%

CC1CCc2cc(Br)ccc2N1N (stereo not given)
inactive: [1] 33.1% | [2] 0.85% | [3] -5.35% | [4] 9.8% | [5] -4.8% | [6] 27.8%

CS(=O)(=O)OC1CCCSc2ccccc21 (stereo not given)
inactive: [1] 8.8% | [2] 2% | [3] -14.4% | [4] -8.2% | [5] 16.7% | [6] -25.4%

CCOc1ccccc1NC(=O)C(=O)C(/C(=N/N)C(=O)OC)c1nc2ccc([N+](=O)[O-])cc2[nH]c1=O (stereo not given)
inactive: [1] 16.9% | [2] -10% | [3] 5.7% | [4] 15.4% | [5] -1.35% | [6] 9.25%

COc1ccc(C(=O)C(C(=O)CCC(=O)Nc2cccc(Cl)c2)c2ccc(OC)cc2)cc1 (stereo not given)
inactive: [1] -25.1% | [2] -9.4% | [3] -20.2% | [4] -4.9% | [5] 0.5% | [6] -0.15%

CC(C)C(=O)OCc1ccccc1
inactive: [1] 0.95% | [2] -5.7% | [3] -6.75% | [4] -3.9% | [5] -10.8% | [6] -24.9%

Nc1ncc2c(n1)-c1ccccc1OC2N1CCOCC1 (stereo not given)
inactive: [1] 28% | [2] 2.15% | [3] -0.45% | [4] 2% | [5] -22.6% | [6] -7.8%

CS(=O)(=O)OCC1CCCCCCCCCCC12SCCCS2 (stereo not given)
inactive: [1] -30.9% | [2] -22.7% | [3] -3.25% | [4] 20.4% | [5] -23.6% | [6] -45.9%
